Measurements from the supplement of paper PMC6555819.

Columns and labels:
Test in all cases: PBM binding z-score (relative to random genomic background probes); higher = stronger binding; sequences stand for … in GC…GCGATTGACAGCGTAGAATGAAGG
[1] = system: FXR:RXRa (NR concentration 270 nM, RXRa partner concentration 90 nM)
Method in brief: (§1)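 Probes were double-stranded and carried 34-nt variable regions with direct-repeat seeds, single-nucleotide variants, half-site ablations and random human genomic background sequences, printed on custom Agilent 4×180K protein-binding microarrays. Arrays were incubated 1 h with ligand-free nuclear receptor dimers in PBS pH 7.4, 2% milk, 0.02% Triton X-100, 1 mM DTT, 0.2 mg/mL BSA and 0.4 mg/ml salmon testes DNA. Antibodies against each partner (one per run) detected binding, and scanned fluorescence was regression-normalized. Binding z-scores use the random background probes as reference.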

[2] = system: LXRa:RXRa (NR concentration 270 nM, RXRa partner concentration 90 nM)
Method in brief: as §1

[3] = system: LXRa homodimer (NR concentration 270 nM)
Method in brief: as §1

[4] = system: LXRb:RXRa (NR concentration 270 nM, RXRa partner concentration 90 nM)
Method in brief: as §1

[5] = system: LXRb homodimer (NR concentration 270 nM)
Method in brief: as §1

[6] = system: PPARa:RXRa (NR concentration 270 nM, RXRa partner concentration 90 nM)
Method in brief: as §1

[7] = system: PPARg:RXRa (NR concentration 180 nM, RXRa partner concentration 90 nM)
Method in brief: as §1

[8] = system: PPARg:RXRa 270nM:90nM, anti-RXR (NR concentration 270 nM, RXRa partner concentration 90 nM)
Method in brief: as §1

[9] = system: PPARg:RXRa 30nM:10nM, anti-RXR (NR concentration 30 nM, RXRa partner concentration 10 nM)
Method in brief: as §1

[10] = system: PPARg:RXRa 90nM:30nM, anti-RXR (NR concentration 90 nM, RXRa partner concentration 30 nM)
Method in brief: as §1

[11] = system: PPARg:RXRa DBDmut IVT, anti-RXR (DBD mutation: RXRa K156A/R161A, NR concentration 270 nM, RXRa partner concentration 90 nM)
Method in brief: as §1

[12] = system: PPARg:RXRa IVT, anti-PPARg (NR concentration 270 nM, RXRa partner concentration 90 nM)
Method in brief: as §1

[13] = system: PPARg DBDmut:RXRa IVT, anti-PPARg (DBD mutation: PPARg1 K132A/R137A, NR concentration 270 nM, RXRa partner concentration 90 nM)
Method in brief: as §1

[14] = system: PPARg DBDmut IVT, anti-PPARg (DBD mutation: PPARg1 K132A/R137A, NR concentration 270 nM)
Method in brief: as §1

[15] = system: PPARg homodimer (NR concentration 180 nM)
Method in brief: as §1

[16] = system: PXR:RXRa (NR concentration 270 nM, RXRa partner concentration 90 nM)
Method in brief: as §1

[17] = system: PXR homodimer (NR concentration 270 nM)
Method in brief: as §1

[18] = system: RARa:RXR (NR concentration 270 nM, RXRa partner concentration 90 nM)
Method in brief: as §1

[19] = system: RARa homodimer (NR concentration 270 nM)
Method in brief: as §1

[20] = system: RARb:RXRa (NR concentration 270 nM, RXRa partner concentration 90 nM)
Method in brief: as §1

| Sequence | PBM binding z-score [1] | PBM binding z-score [2] | PBM binding z-score [3] | PBM binding z-score [4] | PBM binding z-score [5] | PBM binding z-score [6] | PBM binding z-score [7] | PBM binding z-score [8] | PBM binding z-score [9] | PBM binding z-score [10] | PBM binding z-score [11] | PBM binding z-score [12] | PBM binding z-score [13] | PBM binding z-score [14] | PBM binding z-score [15] | PBM binding z-score [16] | PBM binding z-score [17] | PBM binding z-score [18] | PBM binding z-score [19] | PBM binding z-score [20] |
| --- | --- | --- | --- | --- | --- | --- | --- | --- | --- | --- | --- | --- | --- | --- | --- | --- | --- | --- | --- | --- |
| TCGAGTAGGTTACCAATGCGGCATTCAGCTTTCT | 0.106 | 0.532 | -0.94 | 0.215 | -0.704 | 0.883 | 0.206 | 1.1 | 1.23 | 1.24 | 3.59 | 2.67 | -0.407 | -1.16 | -0.385 | -0.209 | -1.01 | -0.26 | -0.774 | 0.646 |
| CCTCGGAGGACAGAATGTCAGAGCTGTCCGCTTT | -0.31 | -0.467 | -0.713 | -1.01 | -0.428 | -0.27 | -0.416 | -0.901 | -0.655 | -1.09 | -0.17 | -1.04 | -1.38 | -1.68 | 0.0941 | -0.762 | -0.458 | -0.687 | -0.242 | 0.241 |
| CTCGAAAGGTCGTGCTCGGGTGAGTATACCAAAC | 5.24 | 3.9 | -0.0589 | 3.32 | -0.0126 | 4.83 | 2.25 | 3.88 | 1.18 | 2.3 | 0.705 | 1.72 | 0.595 | -0.339 | 1.58 | 3.15 | -0.25 | 4.22 | -0.17 | 3.98 |
| CCTAGGTGGTCAAGGTCACACACGCTATAGGTAC | 4.58 | 3.67 | 1.51 | 3.57 | 0.536 | 4.35 | 3.72 | 3.83 | 1.19 | 2.85 | 1.34 | 3.54 | 0.368 | 0.561 | 4.82 | 4.24 | 1.58 | 4.44 | 1.3 | 4.22 |
| GCAGACAGGTGAAACGCAGGTATCTCAGGGTGGC | -0.22 | -0.184 | -0.68 | -0.253 | -1.19 | 0.544 | 0.481 | 0.0316 | -0.675 | -0.473 | 0.78 | 0.498 | -0.724 | -0.85 | -0.577 | -0.328 | -0.634 | 0.112 | -0.595 | 0.463 |
| TCGAGTAGGTTAGTCGGGGAATTCAGCCAACATA | -0.0396 | -0.257 | -0.394 | -0.065 | -0.946 | 0.287 | -0.188 | 0.615 | 0.883 | 0.675 | 2.15 | 1.62 | -0.453 | -0.828 | -0.2 | -0.311 | -0.47 | -0.102 | -0.0152 | -0.105 |
| ATTATTAGTTGAGACGAGGGCAACCGATAGGTTG | 1.13 | 0.675 | 1.08 | 0.406 | 0.941 | 0.603 | 0.713 | 0.504 | 0.68 | 0.781 | 0.469 | 1.43 | 1.76 | 1.3 | 1.77 | 1.72 | 1.69 | 1.4 | 2.49 | 1.48 |
| CCGCGTAGGTTATGGGGCATTCAGGCAACGGTGA | 0.332 | 0.33 | -0.277 | 0.756 | -0.566 | 1.43 | 0.613 | 1.17 | -0.391 | 0.458 | 0.695 | 0.593 | -1.12 | -0.878 | 0.303 | -0.0775 | -0.606 | 0.609 | 0.000588 | 0.985 |
| GCATACAGGTAATACAAGGTGAAAGTCCGATTGT | 0.599 | 2.17 | 0.595 | 0.711 | -0.363 | 1.3 | 0.859 | 0.843 | 0.676 | 0.712 | 0.771 | 1.43 | 0.568 | -0.128 | 0.379 | 0.708 | 0.62 | 1.48 | 0.481 | 0.594 |
| ATATGTAGGTAAAGGGTCATTCAGGTTGGTTCGC | 4.11 | 4.04 | 2.46 | 3.97 | 1.17 | 6.53 | 11.1 | 9.65 | 9.28 | 10.5 | 7.14 | 7.26 | 2.33 | 1.19 | 3.33 | 5.22 | 2.87 | 5.04 | 2.48 | 3.53 |
| ATCTCTAGGTAACAAGATCAGTGAAAGAGAGGAC | 0.203 | 0.168 | 0.348 | 0.0382 | 0.596 | 0.578 | 1.09 | 0.835 | 0.253 | 0.677 | 3.03 | 2.72 | 1.75 | 1.21 | 0.336 | 0.0521 | -0.0922 | 0.158 | 1.1 | 0.327 |
| GCGACGGGGGCATCAGCAGGTTACCATAACTTAA | 2.95 | 3.18 | 0.557 | 5.21 | 8.02 | 4.19 | 2.48 | 3.35 | 1.55 | 2.59 | 1.76 | 4.14 | 7.32 | 9.29 | 1.83 | 3.29 | 0.826 | 3.42 | -0.447 | 3.16 |
| TCTAGTTGGTCACGGAGGTCACACATGACGGGTA | 3.11 | 3.52 | 2.42 | 3.42 | 0.605 | 4.06 | 3.59 | 4.13 | 3.55 | 3.84 | 2.5 | 4.34 | 1.38 | 0.722 | 2.93 | 4.71 | 1.67 | 4.56 | 1.18 | 4.01 |
| GCTGCTAGGTCAACTGATGGTCAGATAAAGCTCG | 4.47 | 3.11 | 0.48 | 2.43 | 0.348 | 3.87 | 3.29 | 3.18 | 0.958 | 2.4 | 4.95 | 4.14 | -0.121 | 0.186 | 2.79 | 1.8 | -0.238 | 3.42 | -0.022 | 4.22 |
| CCGACTGGGGCATAAGGTTACCATAAGCCAGCCC | 0.197 | 1.68 | -0.354 | 0.645 | -1.33 | 1.75 | 2.29 | 3.15 | 0.853 | 2.5 | 2.93 | 3.01 | -0.979 | -1.34 | 0.447 | 0.164 | -0.32 | 1.11 | -0.464 | 1.66 |
